PubChem BioAssay (EPA / NIEHS)
Inconclusive results are not listed. Calls of active or inactive are those of the source. Rule for the calls, unless noted: active = hit-call score of the fitted dose curve at least 0.9, where 1 is the maximum; inconclusive = response in the unintended direction; inactive = score below 0.9.

Experiments:
[1] = ATG_VDRE_CIS: Attagene CIS-FACTORIAL HepG2 Assay for human Vitamin D Receptor Element (VDRE) (AID 2282968; active = hit-call score of the fitted dose curve at least 0.9, where 1 is the maximum; inactive = score below 0.9); conditions: HepG2 VDRE cis-reporter transcription, actives raise or lower the signal
Summary of the method: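 Measures endogenous factor activity through cis-element-driven reporter transcripts in transiently transfected HepG2. Cells are treated 24 h; reporter mRNA is quantified by RT-PCR and capillary electrophoresis; fitting is bidirectional.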

[2] = biological target: X-box-binding protein 1 (Homo sapiens) (UniProt P17861); test: ATG_Xbp1_CIS: Attagene CIS-FACTORIAL HepG2 Assay for human X-box Binding Protein 1 (XBP1) (AID 2282972; active = hit-call score of the fitted dose curve at least 0.9, where 1 is the maximum; inactive = score below 0.9); conditions: HepG2 XBP1 cis-element reporter, Attagene multiplex; actives raise or lower the signal
X-box-binding protein 1 (Homo sapiens), sequence (P17861 whole entry, looked up): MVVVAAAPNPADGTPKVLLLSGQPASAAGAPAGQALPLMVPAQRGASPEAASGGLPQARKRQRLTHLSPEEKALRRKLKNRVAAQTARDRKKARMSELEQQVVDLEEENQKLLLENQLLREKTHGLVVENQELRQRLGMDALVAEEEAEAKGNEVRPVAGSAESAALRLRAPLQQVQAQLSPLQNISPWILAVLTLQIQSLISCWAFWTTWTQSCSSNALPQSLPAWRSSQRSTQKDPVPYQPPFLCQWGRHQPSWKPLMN
Summary of the method: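 Human hepatoma HepG2, cis-element reporter system, 24 h treatment; mRNA quantified by RT-PCR/CE fluorescence; fit relative to DMSO.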

[3] = biological target: Androgen receptor (Homo sapiens) (UniProt P10275); test: ATG_AR_TRANS: Attagene TRANS-FACTORIAL HepG2 Assay for human Androgen Receptor (AR) (AID 2282973); conditions: HepG2 Attagene TRANS-FACTORIAL AR reporter transcription
Androgen receptor (Homo sapiens), sequence (P10275 whole entry, looked up, the tested form may be a part): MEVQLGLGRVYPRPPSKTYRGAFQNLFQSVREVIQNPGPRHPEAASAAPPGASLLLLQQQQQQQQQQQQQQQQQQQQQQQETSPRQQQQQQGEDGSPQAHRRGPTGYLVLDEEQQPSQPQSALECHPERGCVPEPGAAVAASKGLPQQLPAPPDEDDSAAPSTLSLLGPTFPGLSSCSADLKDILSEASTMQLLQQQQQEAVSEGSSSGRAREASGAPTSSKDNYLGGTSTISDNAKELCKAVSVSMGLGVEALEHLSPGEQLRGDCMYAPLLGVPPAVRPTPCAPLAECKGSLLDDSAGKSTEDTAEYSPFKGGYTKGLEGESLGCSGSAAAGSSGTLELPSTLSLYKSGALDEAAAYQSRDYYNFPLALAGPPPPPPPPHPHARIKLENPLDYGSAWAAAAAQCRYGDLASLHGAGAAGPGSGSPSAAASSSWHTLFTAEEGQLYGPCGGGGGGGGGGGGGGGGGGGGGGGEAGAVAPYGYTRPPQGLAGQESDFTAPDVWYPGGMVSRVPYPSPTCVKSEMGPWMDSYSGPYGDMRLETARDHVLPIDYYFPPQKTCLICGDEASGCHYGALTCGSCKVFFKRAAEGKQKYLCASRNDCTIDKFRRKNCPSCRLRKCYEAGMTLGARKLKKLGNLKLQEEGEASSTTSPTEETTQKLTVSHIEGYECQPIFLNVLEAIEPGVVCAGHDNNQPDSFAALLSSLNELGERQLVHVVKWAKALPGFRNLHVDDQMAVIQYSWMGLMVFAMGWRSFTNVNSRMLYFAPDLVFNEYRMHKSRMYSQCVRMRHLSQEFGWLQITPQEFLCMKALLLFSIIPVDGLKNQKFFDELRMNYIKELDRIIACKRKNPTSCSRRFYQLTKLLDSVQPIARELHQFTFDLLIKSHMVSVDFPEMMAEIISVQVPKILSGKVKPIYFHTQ
Summary of the method: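 HepG2 cells transiently transfected with multiplexed GAL4-UAS reporter units and chimeric NR-Gal4 fusion; 24 h compound exposure. Reporter mRNA measured by RT-PCR, 6-FAM labelling, HpaI digestion and capillary electrophoresis; gain-of-signal fitted relative to DMSO baseline.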

[4] = biological target: Glucocorticoid receptor (Homo sapiens) (UniProt P04150); test: ATG_GR_TRANS: Attagene TRANS-FACTORIAL HepG2 Assay for human Glucocorticoid Receptor (GR) (AID 2282978); conditions: HepG2 Attagene TRANS GR reporter, mRNA transcription;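 note: activators score as hits since higher reporter transcript over DMSO is fitted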
Glucocorticoid receptor (Homo sapiens), sequence (P04150 whole entry, looked up, the tested form may be a part): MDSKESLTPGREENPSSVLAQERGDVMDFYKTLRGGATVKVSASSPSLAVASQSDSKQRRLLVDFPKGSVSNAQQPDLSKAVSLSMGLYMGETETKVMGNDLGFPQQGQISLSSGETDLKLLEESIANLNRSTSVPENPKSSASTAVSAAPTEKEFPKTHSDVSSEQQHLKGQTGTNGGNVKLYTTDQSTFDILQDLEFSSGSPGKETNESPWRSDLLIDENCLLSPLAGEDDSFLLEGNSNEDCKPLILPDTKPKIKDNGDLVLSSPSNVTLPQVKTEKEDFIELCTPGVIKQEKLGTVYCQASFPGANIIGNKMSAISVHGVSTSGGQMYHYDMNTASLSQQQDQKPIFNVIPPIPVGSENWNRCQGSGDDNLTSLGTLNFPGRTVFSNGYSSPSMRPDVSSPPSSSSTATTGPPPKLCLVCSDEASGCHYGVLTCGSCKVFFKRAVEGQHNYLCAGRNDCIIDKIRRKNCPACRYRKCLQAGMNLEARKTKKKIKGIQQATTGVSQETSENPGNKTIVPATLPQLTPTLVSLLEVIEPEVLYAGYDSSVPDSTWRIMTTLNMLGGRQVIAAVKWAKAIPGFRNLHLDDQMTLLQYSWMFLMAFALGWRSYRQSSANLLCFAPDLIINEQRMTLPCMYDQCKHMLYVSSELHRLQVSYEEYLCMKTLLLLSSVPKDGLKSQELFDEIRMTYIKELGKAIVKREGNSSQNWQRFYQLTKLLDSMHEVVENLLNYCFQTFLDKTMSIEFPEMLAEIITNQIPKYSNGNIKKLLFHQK
Summary of the method: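 HepG2 transient transfection, multiple reporter units, GAL4-UAS under NR-GAL4 chimera control. 24 h treatment. Reporter mRNA by RT-PCR/CE fluorescence, DMSO as negative control.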

[5] = biological target: Estrogen receptor (Homo sapiens) (UniProt P03372); test: ATG_ERa_TRANS: Attagene TRANS-FACTORIAL HepG2 Assay for human Estrogen Receptor alpha (ERa) (AID 2282970); conditions: HepG2 Attagene TRANS ERa GAL4 reporter, mRNA
Estrogen receptor (Homo sapiens), sequence (P03372 whole entry, looked up, the tested form may be a part): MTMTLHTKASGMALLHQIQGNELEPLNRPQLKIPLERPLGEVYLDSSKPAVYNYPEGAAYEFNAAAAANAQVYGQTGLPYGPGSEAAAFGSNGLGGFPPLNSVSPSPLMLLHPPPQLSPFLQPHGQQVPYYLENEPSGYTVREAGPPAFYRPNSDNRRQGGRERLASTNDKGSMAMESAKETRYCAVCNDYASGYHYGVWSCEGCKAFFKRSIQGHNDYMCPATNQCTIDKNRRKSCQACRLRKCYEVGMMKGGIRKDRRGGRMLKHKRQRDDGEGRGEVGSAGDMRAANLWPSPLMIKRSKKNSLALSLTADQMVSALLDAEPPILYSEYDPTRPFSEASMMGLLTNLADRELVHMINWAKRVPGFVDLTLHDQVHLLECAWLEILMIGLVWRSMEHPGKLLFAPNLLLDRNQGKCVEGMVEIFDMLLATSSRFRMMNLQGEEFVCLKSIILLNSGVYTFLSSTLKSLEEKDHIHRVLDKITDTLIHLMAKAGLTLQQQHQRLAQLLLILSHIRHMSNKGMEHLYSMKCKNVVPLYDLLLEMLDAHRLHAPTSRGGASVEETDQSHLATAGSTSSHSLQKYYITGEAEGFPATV
Summary of the method: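 One of 30 multiplexed endpoints from a HepG2 TRANS system, this one reports ERa-Gal4-driven reporter mRNA. Transcripts were quantified 24 hours post-dosing by fluorescent RT-PCR and capillary electrophoresis, with activity scored as induction over DMSO.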

[6] = ATG_M_19_TRANS: Attagene TRANS-FACTORIAL HepG2 Assay for M19 Transcription Factor (Internal Marker) (AID 2282974); conditions: HepG2 Attagene TRANS-FACTORIAL M19 internal marker reporter
Summary of the method: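 Gain-of-signal in reporter mRNA, relative to DMSO, was scored from capillary electrophoresis fluorescence. HepG2 cells carried transiently transfected multiple reporter transcription units and were incubated with test chemicals for 24 h.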

[7] = biological target: Estrogen-related receptor gamma (Homo sapiens) (UniProt P62508); test: ATG_ERRg_TRANS: Attagene TRANS-FACTORIAL HepG2 Assay for human Estrogen-Related Receptor gamma (ERRg) (AID 2282977); conditions: HepG2 Attagene TRANS reporter, ERRg transactivation;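 note: hits increase reporter signal over DMSO so potencies reflect activators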
Estrogen-related receptor gamma (Homo sapiens), sequence (P62508 whole entry, looked up, the tested form may be a part): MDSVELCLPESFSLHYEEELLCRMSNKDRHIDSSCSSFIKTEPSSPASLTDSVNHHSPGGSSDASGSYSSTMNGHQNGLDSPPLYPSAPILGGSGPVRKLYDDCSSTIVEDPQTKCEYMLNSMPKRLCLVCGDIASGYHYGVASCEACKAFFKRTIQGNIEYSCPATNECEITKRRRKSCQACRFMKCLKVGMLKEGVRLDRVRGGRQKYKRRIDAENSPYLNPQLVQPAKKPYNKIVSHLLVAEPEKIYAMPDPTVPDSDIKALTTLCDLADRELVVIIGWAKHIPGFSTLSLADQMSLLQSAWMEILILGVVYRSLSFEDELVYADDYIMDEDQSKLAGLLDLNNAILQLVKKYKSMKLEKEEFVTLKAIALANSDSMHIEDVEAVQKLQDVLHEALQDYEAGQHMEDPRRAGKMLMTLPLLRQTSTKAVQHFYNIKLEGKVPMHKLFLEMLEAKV
Summary of the method: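 Exogenous NR-Gal4 chimera activity was assessed in HepG2 cells bearing transfected GAL4-UAS reporters. After 24 h dosing, total RNA underwent RT-PCR, fluorescent primer extension and HpaI digestion before capillary electrophoresis, with gain of signal scored against DMSO.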

[8] = biological target: Steroid hormone receptor ERR1 (Homo sapiens) (UniProt P11474); test: ATG_ERRa_TRANS: Attagene TRANS-FACTORIAL HepG2 Assay for human Estrogen-Related Receptor alpha (ERRa) (AID 2282971); conditions: HepG2 Attagene TRANS reporter, ERRa transactivation
Steroid hormone receptor ERR1 (Homo sapiens), sequence (P11474 whole entry, looked up, the tested form may be a part): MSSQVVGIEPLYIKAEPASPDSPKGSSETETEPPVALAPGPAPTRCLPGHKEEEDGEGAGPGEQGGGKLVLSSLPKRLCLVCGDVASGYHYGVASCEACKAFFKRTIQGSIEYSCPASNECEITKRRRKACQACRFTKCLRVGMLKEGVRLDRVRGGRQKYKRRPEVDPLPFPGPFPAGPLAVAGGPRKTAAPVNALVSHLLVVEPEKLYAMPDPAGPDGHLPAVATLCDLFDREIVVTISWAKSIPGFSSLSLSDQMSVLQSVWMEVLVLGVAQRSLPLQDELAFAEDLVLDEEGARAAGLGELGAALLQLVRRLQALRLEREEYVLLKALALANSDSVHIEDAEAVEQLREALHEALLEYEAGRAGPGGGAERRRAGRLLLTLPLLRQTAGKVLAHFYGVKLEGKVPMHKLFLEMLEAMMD
Summary of the method: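 HepG2 cells transiently transfected with multiplexed GAL4-UAS reporter units reading chimeric ERRa-Gal4 activity; 24 h compound exposure. Reporter mRNA measured by RT-PCR, 6-FAM labelling, HpaI digest and capillary electrophoresis; gain of signal fitted versus DMSO baseline.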

[9] = ATG_GAL4_TRANS: Attagene TRANS-FACTORIAL HepG2 Assay for GAL4 (Internal Marker) (AID 2282976); conditions: HepG2 Attagene TRANS GAL4 internal marker reporter
Summary of the method: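 HepG2 cells transiently transfected with multiplexed GAL4-UAS reporter constructs were dosed for 24 h. Reporter mRNA was measured by RT-PCR, 6-FAM primer extension, HpaI digestion and capillary electrophoresis, and gain of signal was fitted relative to DMSO.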

[10] = biological target: Nuclear receptor subfamily 1 group I member 3 (Homo sapiens) (UniProt Q14994); test: ATG_CAR_TRANS: Attagene TRANS-FACTORIAL HepG2 Assay for human Constitutive Androstane Receptor (CAR) (AID 2282969); conditions: HepG2 Attagene TRANS-FACTORIAL CAR reporter;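 note: activators raise reporter mRNA above DMSO so AC50 marks induction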
Nuclear receptor subfamily 1 group I member 3 (Homo sapiens), sequence (Q14994 whole entry, looked up, the tested form may be a part): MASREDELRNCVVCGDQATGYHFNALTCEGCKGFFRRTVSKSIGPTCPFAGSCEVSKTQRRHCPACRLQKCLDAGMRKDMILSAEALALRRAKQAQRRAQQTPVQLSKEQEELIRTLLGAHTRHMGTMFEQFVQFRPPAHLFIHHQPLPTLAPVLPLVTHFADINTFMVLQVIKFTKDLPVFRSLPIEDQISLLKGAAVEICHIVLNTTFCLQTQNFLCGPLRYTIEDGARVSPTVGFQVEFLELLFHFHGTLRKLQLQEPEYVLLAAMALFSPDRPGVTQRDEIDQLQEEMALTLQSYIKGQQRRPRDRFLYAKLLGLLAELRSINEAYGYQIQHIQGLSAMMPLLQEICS
Summary of the method: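 Signal is reporter mRNA induction relative to DMSO, measured 24 h after dosing by RT-PCR with fluorescent primer extension and capillary electrophoresis. Human HepG2 liver cells carried transiently transfected chimeric NR-Gal4/GAL4-UAS reporter constructs.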

CC(C)N(C(=O)CCl)c1ccccc1
AC50 [1]: 51.7 µM (active)
AC50 [2]: 47.9 µM (active)
outcome [3]: inactive
outcome [4]: inactive

CCCCCCCCCCBr
outcome [1]: inactive
AC50 [5]: 33.3 µM (active)
outcome [6]: inactive
outcome [7]: inactive
outcome [4]: inactive

CCCCS(=O)(=O)Cl
outcome [1]: inactive
outcome [8]: inactive
outcome [2]: inactive
outcome [6]: inactive
outcome [9]: inactive
outcome [4]: inactive

[F][Sn]([c]1ccccc1)([c]1ccccc1)[c]1ccccc1
AC50 [1]: 0.332 µM (active)
outcome [5]: inactive
outcome [6]: inactive

C=CC(=O)[O][Sn]([CH2]CCC)([CH2]CCC)[CH2]CCC
AC50 [1]: 0.266 µM (active)
outcome [8]: inactive
outcome [3]: inactive
outcome [6]: inactive
outcome [4]: inactive

CN(CCCC(O)c1cccnc1)N=O (stereo unspecified)
outcome [1]: inactive
outcome [5]: inactive
outcome [3]: inactive
outcome [6]: inactive

CC(F)(F)CC(F)(F)F
outcome [1]: inactive
outcome [2]: inactive
outcome [3]: inactive
outcome [9]: inactive
outcome [4]: inactive

O=S(=O)(F)C(F)(F)C(F)(F)C(F)(F)C(F)(F)F
outcome [1]: inactive
outcome [2]: inactive
outcome [3]: inactive
outcome [9]: inactive
outcome [7]: inactive

CC1CC(=O)O1 (stereo unspecified)
outcome [1]: inactive
outcome [2]: inactive

O=CCCl
AC50 [1]: 32.3 µM (active)
AC50 [2]: 24.7 µM (active)

O=C(O)COc1cc(Cl)c(Cl)cc1Cl
outcome [1]: inactive
outcome [2]: inactive
outcome [3]: inactive
outcome [6]: inactive
outcome [4]: inactive

CN(C)[C@@H]1C(=O)C(C(N)=O)=C(O)[C@@]2(O)C(=O)C3=C(O)c4c(O)ccc(Cl)c4[C@@](C)(O)[C@H]3C[C@@H]12
outcome [1]: inactive
outcome [2]: inactive

BrCC(Br)c1ccccc1 (stereo unspecified)
outcome [1]: inactive
outcome [2]: inactive
outcome [3]: inactive
outcome [9]: inactive
outcome [4]: inactive

FC(F)OCC(F)(F)C(F)(F)F
outcome [1]: inactive
outcome [8]: inactive
outcome [9]: inactive

CCOP(=S)(OCC)O/N=C(\C#N)c1ccccc1
outcome [1]: inactive
outcome [8]: inactive
outcome [2]: inactive
outcome [9]: inactive
outcome [7]: inactive
outcome [4]: inactive

C=CC(F)(C(F)(F)F)C(F)(F)C(F)(F)F (stereo unspecified)
outcome [1]: inactive
outcome [8]: inactive
outcome [2]: inactive

Cc1cc(C(C)(C)c2ccc(O)c(C)c2)ccc1O
AC50 [1]: 13.7 µM (active)
outcome [8]: inactive
AC50 [2]: 36.4 µM (active)
outcome [3]: inactive
outcome [4]: inactive

O=C(O)C1(c2ccc3c(c2)OC[C@H](Cc2ccc(-c4ccccc4)cc2)[C@H]3O)CCCC1
outcome [1]: inactive
outcome [8]: inactive
outcome [2]: inactive
outcome [9]: inactive

CC(O)(CS(=O)(=O)c1ccc(F)cc1)C(=O)Nc1ccc(C#N)c(C(F)(F)F)c1 (stereo unspecified)
AC50 [1]: 32.3 µM (active)
outcome [8]: inactive
outcome [2]: inactive
outcome [6]: inactive
outcome [9]: inactive
outcome [4]: inactive

CCCCCCCCCCCCCl
outcome [1]: inactive
outcome [5]: inactive
outcome [6]: inactive
outcome [4]: inactive

Nc1nc(=S)[nH][nH]1
outcome [1]: inactive
outcome [5]: inactive
outcome [6]: inactive
outcome [9]: inactive
outcome [4]: inactive

Cc1cc(Cl)ccc1OCCCC(=O)O
outcome [1]: inactive
outcome [2]: inactive
outcome [3]: inactive
outcome [9]: inactive
outcome [4]: inactive

CCN(CCO)CCO
outcome [1]: inactive
outcome [2]: inactive
outcome [9]: inactive
outcome [4]: inactive

C=CCOC(N)=O
outcome [1]: inactive
outcome [2]: inactive
outcome [9]: inactive
outcome [4]: inactive

CCCCCCCCCCCCCCC(Br)C(=O)O (stereo unspecified)
AC50 [1]: 162 µM (active)
AC50 [2]: 152 µM (active)
outcome [6]: inactive
outcome [9]: inactive
outcome [4]: inactive

C=CC(=O)NC(C)(C)CC(C)=O
outcome [1]: inactive
outcome [2]: inactive
outcome [9]: inactive

CC[N+](CC)(CC)CC
outcome [1]: inactive
outcome [2]: inactive
outcome [9]: inactive
outcome [4]: inactive

CCCCCCCCBr
outcome [1]: inactive
outcome [2]: inactive
outcome [6]: inactive
outcome [9]: inactive
outcome [4]: inactive

CC(C)CC(C)(c1ccc(O)cc1)c1ccc(O)cc1
AC50 [1]: 5.37 µM (active)
AC50 [2]: 8.52 µM (active)
outcome [4]: inactive

C1CN2CCN1CC2
outcome [1]: inactive
outcome [2]: inactive
outcome [6]: inactive
outcome [9]: inactive

NNCCO
outcome [1]: inactive
outcome [2]: inactive
outcome [6]: inactive
outcome [7]: inactive

CCOC(=O)c1ccccc1S(=O)(=O)NC(=O)Nc1nc(Cl)cc(OC)n1
outcome [1]: inactive
outcome [3]: inactive
outcome [4]: inactive

O=C(CBr)c1ccc(O)cc1
outcome [1]: inactive
outcome [2]: inactive
outcome [6]: inactive
outcome [7]: inactive

C[C@H]1C(=O)O[C@@H]2CCN3CC=C(COC(=O)[C@](C)(O)[C@]1(C)O)[C@H]23
outcome [1]: inactive
outcome [2]: inactive
outcome [6]: inactive
outcome [9]: inactive

C[As+](C)(C)CC(=O)[O-]
outcome [1]: inactive
outcome [2]: inactive
outcome [9]: inactive
outcome [4]: inactive

CC(C)C(C)(N)C#N (stereo unspecified)
outcome [1]: inactive
outcome [2]: inactive
outcome [6]: inactive
outcome [4]: inactive

CCC[CH2][Sn]([CH2]CCC)([CH2]CCC)[CH2]CCC
AC50 [1]: 4.44 µM (active)
outcome [2]: inactive
outcome [6]: inactive
outcome [4]: inactive

O=C(O)CC(O)(CC(=O)O)C(=O)O
outcome [1]: inactive
outcome [2]: inactive
outcome [6]: inactive

CCOC(=O)CCN(SN(C)C(=O)Oc1cccc2c1OC(C)(C)C2)C(C)C
outcome [10]: inactive
outcome [5]: inactive
outcome [8]: inactive
outcome [2]: inactive

CC(C)[N+](=O)[O-]
outcome [1]: inactive
outcome [6]: inactive
outcome [9]: inactive
outcome [4]: inactive

OCCCCO
outcome [1]: inactive
outcome [2]: inactive
outcome [6]: inactive
outcome [9]: inactive
outcome [7]: inactive

CN(N=O)C(N)=O
outcome [1]: inactive
outcome [2]: inactive
outcome [6]: inactive
outcome [9]: inactive
outcome [4]: inactive

ClCc1ccccc1Cl
AC50 [1]: 100 µM (active)
AC50 [2]: 100 µM (active)
outcome [6]: inactive
outcome [7]: inactive

N#CCC#N
outcome [1]: inactive
outcome [2]: inactive
outcome [4]: inactive
